# Laboratory results taken from PubChem BioAssay AID1159580 (chemical genetic matrix, 2015).
# Where “and” joins values, the source holds several entries; their conditions need not be identical. Identical values can stand only once. Out of some 5,500 compounds screened, about 2,000 (36%) were called active. Not shown: some 18% with an inconclusive outcome. Cut-off read from the data, not from the text of the source: active = normalized growth mostly below about 0.91 (no sharp cut-off); inconclusive = no clear call, values can overlap the other calls; inactive = mostly above about 0.92. The list shows a part of the results. Where a structure was tested more than once in an assay, its records may differ in their call.
# Experiment: chemical genetic growth profiling, strain panel (AID 1159580);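 note: tested at 20 µM; growth read once vehicle control cultures reached saturation at 30 °C; 1 = growth at the plate median or of vehicle wells; lower values mean less growth of the strain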
# Details: S. cerevisiae deletion strains, growth OD
smiles,measurement,setting,value
O=C1c2c(O)ccc(O)c2C(=O)c2c(NCCNCCO)ccc(NCCNCCO)c21,normalized growth,"locus YAL013W, strain DEP1, stronger effect = lower value",0.968 (inactive) and 0.9 (active)
same,normalized growth,"locus YAL021C, strain ccr4, stronger effect = lower value",0.499 (active)
same,normalized growth,"locus YAL026C, strain drs2, stronger effect = lower value",0.363 (active)
same,normalized growth,"locus YAL030W, strain snc1, stronger effect = lower value",0.839 (active)
same,normalized growth,"locus YAL040C, strain CLN3, stronger effect = lower value",1.06 (inactive)
same,normalized growth,"locus YBL061C, strain skt5, stronger effect = lower value",0.81 (active)
same,normalized growth,"locus YBR009C, strain hhf1, stronger effect = lower value",0.831 (active)
same,normalized growth,"locus YBR021W, strain FUR4, stronger effect = lower value",0.941 (inactive)
same,normalized growth,"locus YBR023C, strain chs3, stronger effect = lower value",0.868 (active)
same,normalized growth,"locus YBR171W, strain sec66, stronger effect = lower value",0.911 (inactive)
same,normalized growth,"locus YBR229C, strain ROT2, stronger effect = lower value",1.03 (inactive)
same,normalized growth,"locus YBR231C, strain swc5, stronger effect = lower value",0.84 (active)
same,normalized growth,"locus YBR279W, strain paf1, stronger effect = lower value",0.669 (active)
same,normalized growth,"locus YCL011C, strain gbp2, stronger effect = lower value",0.894 (active)
same,normalized growth,"locus YCL016C, strain dcc1, stronger effect = lower value",0.385 (active)
same,normalized growth,"locus YCL029C, strain bik1, stronger effect = lower value",1.01 (inactive)
same,normalized growth,"locus YCL061C, strain MRC1 (second series), stronger effect = lower value",0.983 (inactive)
same,normalized growth,"locus YCL061C, strain MRC1, stronger effect = lower value",0.868 (active)
same,normalized growth,"locus YCL069W, strain vba3, stronger effect = lower value",0.946 (inactive)
same,normalized growth,"locus YCR088W, strain abp1, stronger effect = lower value",0.828 (active)
same,normalized growth,"locus YDL005C, strain med2, stronger effect = lower value",1.12 [resistant] (active)
same,normalized growth,"locus YDL035C, strain GPR1, stronger effect = lower value",0.976 (inactive)
same,normalized growth,"locus YDL040C, strain nat1, stronger effect = lower value",1.03 (inactive)
same,normalized growth,"locus YDL074C, strain BRE1, stronger effect = lower value",0.897 (inactive)
same,normalized growth,"locus YDL101C, strain DUN1, stronger effect = lower value",1.01 (inactive)
same,normalized growth,"locus YDL134C, strain PPH21, stronger effect = lower value",0.977 (inactive)
same,normalized growth,"locus YDL185W, strain tfp1, stronger effect = lower value",0.943 (inactive)
same,normalized growth,"locus YDL192W, strain arf1, stronger effect = lower value",0.889 (active)
same,normalized growth,"locus YDR001C, strain nth1, stronger effect = lower value",1.01 (inactive)
same,normalized growth,"locus YDR069C, strain doa4, stronger effect = lower value",0.684 (active)
same,normalized growth,"locus YDR101C, strain arx1, stronger effect = lower value",1.04 (inactive)
same,normalized growth,"locus YDR137W, strain rgp1, stronger effect = lower value",0.572 (active)
same,normalized growth,"locus YDR150W, strain NUM1, stronger effect = lower value",0.993 (inactive)
same,normalized growth,"locus YDR159W, strain sac3, stronger effect = lower value",0.788 (active)
same,normalized growth,"locus YDR162C, strain NBP2, stronger effect = lower value",0.921 (inactive)
same,normalized growth,"locus YDR195W, strain ref2",0.764 (active)
same,normalized growth,"locus YDR297W, strain sur2, stronger effect = lower value",0.885 (active)
same,normalized growth,"locus YDR318W, strain mcm21, stronger effect = lower value",0.982 (inactive)
same,normalized growth,"locus YDR334W, strain swr1, stronger effect = lower value",0.981 (inactive)
same,normalized growth,"locus YDR335W, strain msn5, stronger effect = lower value",0.821 (active)
same,normalized growth,"locus YDR363W, strain ESC2, stronger effect = lower value",0.919 (inactive)
same,normalized growth,"locus YDR388W, stronger effect = lower value",0.892 (active)
same,normalized growth,"locus YDR392W, strain spt3, stronger effect = lower value",1.28 [resistant] (active)
same,normalized growth,"locus YDR502C, strain sam2, stronger effect = lower value",0.983 (inactive)
same,normalized growth,"locus YEL003W, strain gim4, stronger effect = lower value",0.878 (active)
same,normalized growth,"locus YEL037C, strain rad23, stronger effect = lower value",0.818 (active)
same,normalized growth,"locus YEL061C, strain CIN8 (second series), stronger effect = lower value",0.896 (active)
same,normalized growth,"locus YEL061C, strain CIN8, stronger effect = lower value",1.02 (inactive)
same,normalized growth,"locus YER002W, strain NOP16, stronger effect = lower value",1.05 (inactive)
same,normalized growth,"locus YER015W, strain faa2, stronger effect = lower value",0.865 (active)
same,normalized growth,"locus YER016W, strain bim1, stronger effect = lower value",0.793 (active)
same,normalized growth,"locus YER110C, stronger effect = lower value",1.07 (inactive)
same,normalized growth,"locus YER111C, strain swi4, stronger effect = lower value",0.397 (active)
same,normalized growth,"locus YER155C, strain BEM2 (second series), stronger effect = lower value",0.965 (inactive)
same,normalized growth,"locus YER155C, strain BEM2, stronger effect = lower value",1.04 (inactive)
same,normalized growth,"locus YER167W, strain BCK2, stronger effect = lower value",0.96 (inactive)
same,normalized growth,"locus YFR010W, strain ubp6, stronger effect = lower value",0.564 (active)
same,normalized growth,"locus YGL078C, strain dbp3, stronger effect = lower value",0.942 (inactive)
same,normalized growth,"locus YGL086W, strain mad1, stronger effect = lower value",1.01 (inactive)
same,normalized growth,"locus YGL167C, strain pmr1, stronger effect = lower value",0.619 (active)
same,normalized growth,"locus YGL173C, strain kem1, stronger effect = lower value",0.57 (active)
same,normalized growth,"locus YGL227W, strain vid30, stronger effect = lower value",1.08 (inactive)
same,normalized growth,"locus YGL240W, strain doc1, stronger effect = lower value",0.696 (active)
same,normalized growth,"locus YGL248W, strain PDE1, stronger effect = lower value",1.02 (inactive)
same,normalized growth,"locus YGL253W, strain hxk2, stronger effect = lower value",0.738 (active)
same,normalized growth,"locus YGR078C, strain PAC10, stronger effect = lower value",1.01 (inactive) and 1.07 (inactive)
same,normalized growth,"locus YGR135W, strain pre9, stronger effect = lower value",0.942 (inactive)
same,normalized growth,"locus YGR252W, strain gcn5, stronger effect = lower value",0.924 (inactive)
same,normalized growth,"locus YHR013C, strain ard1, stronger effect = lower value",0.878 (inactive)
same,normalized growth,"locus YHR027C, strain rpn1, stronger effect = lower value",0.756 (active)
same,normalized growth,"locus YHR030C, strain SLT2, stronger effect = lower value",1.03 (inactive) and 0.713 (active)
same,normalized growth,"locus YHR079C, strain IRE1 (second series), stronger effect = lower value",1 (inactive)
same,normalized growth,"locus YHR079C, strain IRE1, stronger effect = lower value",0.951 (inactive)
same,normalized growth,"locus YHR094C, strain hxt1, stronger effect = lower value",1.05 (inactive)
same,normalized growth,"locus YHR129C, strain ARP1, stronger effect = lower value",1.02 (inactive)
same,normalized growth,"locus YHR142W, strain chs7, stronger effect = lower value",0.582 (active)
same,normalized growth,"locus YHR200W, strain rpn10, stronger effect = lower value",0.985 (inactive)
same,normalized growth,"locus YIL066C, strain RNR3, stronger effect = lower value",0.992 (inactive)
same,normalized growth,"locus YIL073C, strain SPO22, stronger effect = lower value",0.917 (inactive)
same,normalized growth,"locus YIL125W, strain kgd1, stronger effect = lower value",0.986 (inactive)
same,normalized growth,"locus YIR030C, strain dcg1, stronger effect = lower value",1.02 (inactive)
same,normalized growth,"locus YJL092W, strain hpr5, stronger effect = lower value",0.609 (active)
same,normalized growth,"locus YJL095W, strain BCK1 (second series), stronger effect = lower value",0.482 (active)
same,normalized growth,"locus YJL095W, strain BCK1, stronger effect = lower value",0.916 (inactive) and 0.755 (active)
same,normalized growth,"locus YJL115W, strain asf1, stronger effect = lower value",0.321 (active)
same,normalized growth,"locus YJL129C, strain trk1, stronger effect = lower value",0.306 (active)
same,normalized growth,"locus YJL134W, strain LCB3, stronger effect = lower value",1.04 (inactive)
same,normalized growth,"locus YJL154C, strain vps35, stronger effect = lower value",1.05 (inactive)
same,normalized growth,"locus YJL164C, strain tpk1, stronger effect = lower value",0.735 (active)
same,normalized growth,"locus YJL166W, strain qcr8, stronger effect = lower value",0.858 (active)
same,normalized growth,"locus YJL168C, strain set2, stronger effect = lower value",1.05 (inactive)
same,normalized growth,"locus YJL187C, strain SWE1 (second series), stronger effect = lower value",0.968 (inactive)
same,normalized growth,"locus YJL187C, strain SWE1, stronger effect = lower value",0.997 (inactive)
same,normalized growth,"locus YJR043C, strain POL32, stronger effect = lower value",0.779 (active)
